This passage reports growth results from PubChem BioAssay (NCI).

This is part of a sample that, as a whole, favours compounds with a hit. Of some 83,000 tested, about 20% had one in any assay.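 How to read the values: 0–100, growth inhibition (40 = 60% inhibited); 0, no net growth; -100 to 0, cell death (-40 = 40% of starting cells died; -100 = all dead).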 A number with no mark means an inactive call. Activity calls are given as the source filed them. How the source made its calls: active means growth percent below 10; inactive means the rest.

Test systems include HT29 colon; SNB-75 CNS; SNB-19 CNS; PC-3 prostate; SK-MEL-5 melanoma; UACC-62 melanoma; SK-MEL-28 melanoma; SN12C renal; UO-31 renal; TK-10 renal; ACHN renal; CAKI-1 renal; A498 renal; CCRF-CEM leukemia; MOLT-4 leukemia; SR leukemia; LOX IMVI melanoma; SK-MEL-2 melanoma; EKVX NSCLC.
What all share (assay): NCI-60 one-dose screen, 48 h (100 = growth as untreated, 0 = no growth, -100 = all killed)
Settings in all cases: 10 µM unless noted

With `COc1ccc(Cn2c(NCCCN(C)C)nc(=O)n(Cc3ccc(F)cc3)c2=O)cc1`, the growth in the assay on HT29 colon is 95.9%; in the assay with SNB-75 CNS, 81.4%; with SNB-19 CNS, 104%; in the assay on PC-3 prostate it was 80.3%; in the assay with SK-MEL-5 melanoma, 97.8%; in the assay with UACC-62 melanoma it was 97%. Moreover, the growth is 100% with SK-MEL-28 melanoma; 95.4% with SN12C renal; 63.6% in the assay with UO-31 renal; 110% in the assay with TK-10 renal; 105% in the assay with ACHN renal; 83.1% in the assay on CAKI-1 renal. In addition, the growth is 95.6% in the assay on A498 renal, 114% with CCRF-CEM leukemia, 84.9% in the assay with MOLT-4 leukemia and 83.5% in the assay on SR leukemia.

Turning to `CC(C)C(=O)Cc1cnccn1`, the growth in the assay on HT29 colon was 108%; with SNB-75 CNS it was 102%; in the assay with SNB-19 CNS it was 102%; in the assay on PC-3 prostate, 102%; in the assay on SK-MEL-5 melanoma it was 109%; in the assay on UACC-62 melanoma, 98.1%. The growth was 97% in the assay on LOX IMVI melanoma; 116% in the assay with SK-MEL-28 melanoma; 109% with SK-MEL-2 melanoma; 99.4% in the assay with EKVX NSCLC; 98.6% in the assay on SN12C renal; 90.8% with UO-31 renal. Further, the growth in the assay on TK-10 renal is 104%; in the assay on ACHN renal, 108%; in the assay on CAKI-1 renal, 83.4%; with A498 renal, 101%; in the assay on MOLT-4 leukemia, 123%; in the assay with SR leukemia, 114%.

As for `O=C(c1ccccc1)c1ccccc1Cl`, the growth is 92.9% in the assay on HT29 colon; 88.8% with SNB-75 CNS; 97.1% in the assay with SNB-19 CNS; 96.1% with PC-3 prostate; 105% in the assay on SK-MEL-5 melanoma; 99.6% in the assay with UACC-62 melanoma. Further, the growth with LOX IMVI melanoma is 107%; in the assay on SK-MEL-28 melanoma it was 103%; with SK-MEL-2 melanoma, 100%; in the assay with EKVX NSCLC it was 101%; in the assay with SN12C renal, 101%; in the assay on UO-31 renal it was 86.7%. Moreover, the growth is 94.6% in the assay on TK-10 renal; 112% with ACHN renal; 109% in the assay on CAKI-1 renal; 86.1% in the assay with A498 renal; 86.3% in the assay on CCRF-CEM leukemia; 94.2% in the assay on MOLT-4 leukemia. Moreover, the growth with SR leukemia was 94.5%.

As to `Cc1cccc(Cl)c1NC(=O)c1ccc2nc(NC(=O)NC3CC(C)(C)NC(C)(C)C3)sc2c1`, the growth is 59.3% in the assay with HT29 colon; -18.9% (active) in the assay on SNB-75 CNS; 93.6% in the assay with SNB-19 CNS; 66.3% with PC-3 prostate; 91.7% in the assay with SK-MEL-5 melanoma; 107% with UACC-62 melanoma. For the same compound, the growth in the assay on LOX IMVI melanoma was 63.9%; in the assay with SK-MEL-28 melanoma it was 116%; with SK-MEL-2 melanoma, 121%; with EKVX NSCLC it was 94.5%; in the assay on SN12C renal, 56.5%; in the assay with UO-31 renal, 88.7%. For the same compound, the growth in the assay on TK-10 renal was 80.2%; with ACHN renal, 94.9%; with CAKI-1 renal, 92%; in the assay on A498 renal it was 89%; with CCRF-CEM leukemia, 87.7%; with MOLT-4 leukemia it was 70%.

As for `COc1ccc2c(c1)nc(N)c1c3cc(OC)c(OC)cc3cn21`, the growth was 9.28% (active) in the assay on HT29 colon; 57.1% in the assay with SNB-75 CNS; 62.2% in the assay on SNB-19 CNS; 53.1% in the assay with PC-3 prostate; 34.1% in the assay with SK-MEL-5 melanoma; 22.1% with UACC-62 melanoma. The growth in the assay on LOX IMVI melanoma was 53.2%; in the assay on SK-MEL-28 melanoma, 57.5%; with SK-MEL-2 melanoma, 47.7%; with EKVX NSCLC, 73.1%; in the assay with SN12C renal, 56.4%; in the assay on UO-31 renal, 49.8%. In addition, the growth in the assay with TK-10 renal is 48.9%; in the assay on ACHN renal, 46.4%; in the assay with CAKI-1 renal, 28.5%; in the assay with A498 renal it was 35.9%; in the assay on CCRF-CEM leukemia, 47.1%; with MOLT-4 leukemia, 76.4%.

Regarding `COc1ccc2nc3cc(Cl)ccc3c(N3CCN(c4ccnc(Nc5ccc(F)cc5)n4)CC3)c2c1`, the growth in the assay with HT29 colon is 83.3%; in the assay on SNB-75 CNS, 69.1%; in the assay with SNB-19 CNS it was 82.4%; with PC-3 prostate, 67.3%; in the assay on UACC-62 melanoma it was 77.4%; in the assay on SK-MEL-28 melanoma, 104%. Further, the growth with SN12C renal was 71.5%; with UO-31 renal it was 56%; in the assay with TK-10 renal, 66.1%; in the assay on ACHN renal, 62.5%; in the assay on CAKI-1 renal, 72%; with A498 renal, 51.1%. Moreover, the growth with CCRF-CEM leukemia was 38.1%; with MOLT-4 leukemia it was 20%; with SR leukemia, 43.2%.

With `CCOC(=O)/C(=C/c1ccccc1)C(=O)c1ccccc1`, the growth in the assay on HT29 colon was 84.1%; in the assay with SNB-75 CNS, 49.6%; with SNB-19 CNS, 85.4%; in the assay with PC-3 prostate, 80.6%; in the assay on SK-MEL-5 melanoma, 66.5%; in the assay with LOX IMVI melanoma it was -26.9% (active). The growth was 94.3% in the assay with SK-MEL-28 melanoma; 72.6% in the assay on SN12C renal; 53.1% with UO-31 renal; 70.5% in the assay with ACHN renal; 78.1% with CAKI-1 renal; 87.5% with A498 renal. For the same compound, the values for the growth in the assay with CCRF-CEM leukemia, with MOLT-4 leukemia and in the assay with SR leukemia were 3.43% (active), 33.1% and 6.68% (active), respectively.

As for `COc1cc(/C=C/C(=O)Nc2ccc3c(c2)/C(=C\c2cccn2C)C(=O)N3)cc(OC)c1OC`, the growth in the assay on HT29 colon is 53.9%; in the assay on SNB-75 CNS, 9.39% (active); in the assay with SNB-19 CNS, 65.3%; in the assay on PC-3 prostate, 59.9%; with SK-MEL-5 melanoma, 18.2%; with LOX IMVI melanoma, 41.4%. The growth was 63.1% with SK-MEL-28 melanoma; 25.1% in the assay with SK-MEL-2 melanoma; 41.2% in the assay with SN12C renal; 28.3% in the assay on UO-31 renal; 54.9% in the assay on ACHN renal; 52.1% with CAKI-1 renal. For the same compound, the growth in the assay with A498 renal is 46.8%; in the assay with CCRF-CEM leukemia, 31.9%; in the assay on MOLT-4 leukemia, 50.8%; in the assay on SR leukemia, 16.2%.

On to `CN1COc2ccc3ccccc3c2C1`, for which the growth is 99.2% in the assay with HT29 colon; 72.1% with SNB-75 CNS; 104% with SNB-19 CNS; 105% in the assay on SK-MEL-5 melanoma; 85% in the assay on UACC-62 melanoma; 98.6% in the assay with SK-MEL-28 melanoma. Besides, the growth with SK-MEL-2 melanoma is 93.2%; in the assay with EKVX NSCLC, 96.1%; with SN12C renal, 87.5%; in the assay with UO-31 renal, 32.3%; in the assay on TK-10 renal, 105%; with ACHN renal it was 89%. For the same compound, the growth in the assay on CAKI-1 renal was 90.9%; in the assay with A498 renal it was 102%; with MOLT-4 leukemia it was 90.6%.
